Source: PubChem BioAssay (National Center for Advancing Translational Sciences (NCATS))
GLP1R ag: GLP-1 receptor (human) agonism; 380,000 tested, 0.007% active; Potency, µM (top dose mostly 45.6 µM), most hits filed as activators; HEK293 GLP-1R CRE-luciferase, luminescence, 4-6 h; cells express a hypersensitive GLP-1R form; P43220
Target sequence (P43220 whole entry, looked up): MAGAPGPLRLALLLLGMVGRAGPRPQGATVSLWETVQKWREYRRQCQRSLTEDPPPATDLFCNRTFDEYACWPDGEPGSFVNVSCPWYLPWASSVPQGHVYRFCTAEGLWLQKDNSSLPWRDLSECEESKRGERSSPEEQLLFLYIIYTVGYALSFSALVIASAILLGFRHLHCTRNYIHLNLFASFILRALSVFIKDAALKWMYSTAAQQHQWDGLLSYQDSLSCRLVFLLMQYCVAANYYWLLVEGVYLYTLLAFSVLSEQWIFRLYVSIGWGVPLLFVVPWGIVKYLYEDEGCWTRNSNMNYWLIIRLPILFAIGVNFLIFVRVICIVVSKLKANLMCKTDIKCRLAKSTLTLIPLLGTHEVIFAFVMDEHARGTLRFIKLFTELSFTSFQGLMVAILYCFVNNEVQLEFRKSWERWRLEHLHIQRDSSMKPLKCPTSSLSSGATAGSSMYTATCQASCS
GLP1R inv ag: acts as inverse agonist at human GLP-1 receptor; P43220; HEK293 GLP-1R CRE-luciferase, luminescence, 24 h; GLP-1R form is constitutively active; Potency, µM (titrated, usually from 38.3 µM), actives largely listed as inhibitors; 410,000 tested, 1.6% active; also: nearly all actives have a fitted effect of over 55% in size
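Stable HEK293 clone (constitutively active GLP-1R + cAMP-response luciferase); 200 cells/uL plated, 12 h pre-culture, compound 24 hr, 37 deg C/5% CO2; detection reagent 12 min RT; luminescence.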
HEK293 tox: cytotoxicity counter-screen for GLP-1 receptor inverse agonists | 410,000 tested, 0.13% active | HEK293 cAMP-luciferase reporter cells, luminescence, 24 h | Potency, µM (doses to about 38.3 µM), usual class: inhibitors;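 also: loss of luciferase light is scored as toxicity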
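Luminescence readout: signal drop marks cytotoxicity. Plated cells grew 12 h at 37 °C, 5% CO2, received 23 nL compound for 24 h, then got luciferase reagent, read after 12 min at RT.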
a7 integrin act: integrin-mediated muscular dystrophy alleviation activation; AID 624291; 350,000 tested, 0.064% active; Potency, µM (highest dose often 38.3 µM), actives largely listed as activators; alpha7betagal myoblasts, beta-gal FDG fluorescence, 48 h; also: nearly all actives have a fitted effect of over 60% in size
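Alpha7betagal+/- myoblasts (passage 13) were plated 16-24 hr, then exposed to compounds (1:260 dilution of DMSO stock) for 48 hours at 37C. After MPER lysis, β-galactosidase reporter activity was read as FDG fluorescence (ex 480/em 540) after 30 minutes.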
BRCA1 expr up: activators of BRCA1 expression; MCF7-BRCA1-FFLuc reporter, luminescence, 48 h; response scale: scaled: vehicle 0%, 10 µM genistein 100%; Potency, µM (series often up to 46.1 µM), actives largely listed as activators; 380,000 tested, 1.1% active; AID 624202; also: nearly all actives have a fitted effect of over 80% in size
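MCF7-BRCA1-FFLuc, 2000 cells/well; 2 h attach, 37 °C/5% CO2; compound 48 h; luciferase substrate 15 min; luminescence end-point. Norm. to genistein 10 microM max activation and DMSO; concentration-response curves fitted.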
Large screens that a line does not name were inactive. Compounds with a hit are over-represented: about 2.7% of the library has one in this group of screens. Calls follow the shape of the dose curve; as a rule, active = well fitted curve in the direction sought with a large enough effect; inconclusive = small, poorly fitted or top-dose-only effect, or another doubt; inactive = no such curve, though single readings can be large; an effect the other way counts as inactive or inconclusive.

N#CC1(c2ccccc2)CCN(S(=O)(=O)c2ccc(OC(F)(F)F)cc2)CC1	GLP1R inv ag 10µM
CCCN(CCC)S(=O)(=O)c1ccc(N2CCCC2=O)c([N+](=O)[O-])c1	none
CN(CC/C=C1/c2ccccc2CSc2ccccc21)CCCO	GLP1R inv ag 5.62µM, HEK293 tox inconclusive
O=C(CCCOc1ccccc1)Nc1nc2ccccc2[nH]1	BRCA1 expr up 6.3µM
COc1cccc(OCC(=O)NCCS(=O)(=O)N2CCN(c3ccccc3F)CC2)c1	none (no result: GLP1R ag, a7 integrin act, BRCA1 expr up)
CC(C)c1ccc(OCC(=O)Nc2ccc(S(=O)(=O)Nc3ncccn3)cc2)cc1	none (no result: GLP1R ag, a7 integrin act, BRCA1 expr up)
O=C(Nc1ccc(Cl)cc1)NC1CCCCC1	BRCA1 expr up inconclusive
COCc1c(C(=O)OCC(=O)N2c3ccccc3CC2C)oc2ccccc12 (stereo not given)	a7 integrin act inconclusive
CC(C)(C)c1ccc(/C=C/C(=O)Nc2ccc(S(N)(=O)=O)cc2)cc1	GLP1R inv ag inconclusive, HEK293 tox inconclusive (no result: a7 integrin act)
CCOC(=O)C1(Cc2ccccc2C)CCCN(C(=O)c2sccc2C)C1 (stereo not given)	GLP1R inv ag 10µM
Cc1cccc(NS(=O)(=O)c2ccc3[nH]c4c(c3c2)CCCCCC4)c1	GLP1R inv ag 8.9µM, HEK293 tox inconclusive (no result: GLP1R ag, a7 integrin act, BRCA1 expr up)
N#C/C(=C/c1ccncc1)c1nc2ccccc2s1	none
O=C1CCCc2c1[nH]c1ccc(Cl)cc21	none
CCCCN(CC)C(=O)CSc1c2c(nc3ccc(Cl)cc13)CCCC2	GLP1R inv ag 10µM, HEK293 tox inconclusive (no result: GLP1R ag, a7 integrin act, BRCA1 expr up)
Cc1ccc(NC(=O)c2cc(S(=O)(=O)N3CCCc4ccccc43)ccc2F)cc1F	GLP1R inv ag 13µM (no result: GLP1R ag, a7 integrin act, BRCA1 expr up)
CN1CCN(/N=C/c2ccc(Br)cc2)CC1	BRCA1 expr up 5.6µM
C/C(NC(=O)c1ccccc1)=C1/C(=O)CC2C1C2(C)C (stereo not given)	GLP1R inv ag inconclusive, BRCA1 expr up 11.2µM
CN(C)S(=O)(=O)c1cccc(COc2cccnc2[N+](=O)[O-])c1	none
Cc1ccc(S(=O)(=O)N(C)C)cc1NC(=S)NC(=O)C12CC3CC(CC(C3)C1)C2	GLP1R inv ag inconclusive
Cc1cc(C)c(NC(=O)CN2C(=O)CCSc3ccc(S(=O)(=O)N4CCCC4)cc32)c(C)c1	none (no result: GLP1R ag, a7 integrin act, BRCA1 expr up)
CC(=O)Nc1nc(-c2ccc3c(c2)CCN3C(=O)C2CC2)c(C)s1	GLP1R inv ag 0.63µM, a7 integrin act inconclusive
C(=C\c1ccccc1)/C=N/N1CCN(Cc2ccccc2)CC1	GLP1R inv ag inconclusive, BRCA1 expr up 11µM
CN(C(=O)CSc1cc(C(=O)c2nccn2C)c2ccccc2n1)c1ccccc1	GLP1R inv ag 10µM, HEK293 tox inconclusive
CC1CCCCN1C(=S)NC(=O)c1ccccc1 (stereo not given)	GLP1R inv ag inconclusive, HEK293 tox 11µM
CCN(CC)/[N+]([O-])=N/OCOC(=O)C(C)c1ccc2cc(OC(C)=O)ccc2c1 (stereo not given)	none (no result: GLP1R ag, GLP1R inv ag, HEK293 tox, a7 integrin act)
CCCC(CCC)C(N)=O	none (no result: GLP1R inv ag, HEK293 tox, a7 integrin act, BRCA1 expr up)
Cc1cccc(NC(=O)CN2C(=O)C(c3ccc(F)cc3)=NC23CCCCCC3)c1C	none (no result: GLP1R ag, a7 integrin act, BRCA1 expr up)
CC(C)n1c(NCCO)nc2ccccc21	none
CCOC(=O)C1Nc2ccc(OC(F)(F)F)cc2C2C=CCC12 (stereo not given)	none
CCOc1nc(NC2CCCCC2)nc(NC(C)(C)C)n1	GLP1R inv ag 5.6µM
CC(C)c1cc(NC(=O)c2ccccc2)cc(C(C)C)c1O	GLP1R inv ag 11.2µM
CC(C)(C)N/C=C(\C#N)S(=O)(=O)c1ccc(Br)cc1	a7 integrin act 11µM
CN(C)c1ccc(/C=C/c2ccnc3ccccc23)cc1O	none (no result: GLP1R ag, GLP1R inv ag, HEK293 tox, a7 integrin act)
CCN(CC)CCN(C(=O)c1ccc2c(c1)OCCO2)c1nc2cc(C)cc(C)c2s1	GLP1R inv ag 11µM
Cc1cccc(-c2ccc3[nH]c4c(c3c2)CCN2C[C@@H]([C@H](C)O)[C@@H](N(C)C(=O)NC3CCCCC3)C[C@@H]42)c1	GLP1R inv ag inconclusive
CCn1nc(C)c(/C=N/NC(=S)Nc2ccc(Cl)cc2Cl)c1C	GLP1R inv ag 4µM, HEK293 tox inconclusive
N#C/C(=C\c1ccc(N2CCCCC2)o1)C(=O)Nc1cccc(Br)c1	HEK293 tox inconclusive, BRCA1 expr up 1µM
